Source: PubChem BioAssay
Most compounds without a hit are left out; they make up all but 19% or so of the library.
HT1080-NT tox: kills 2HG-producing HT-1080-NT fibrosarcoma cells | HT-1080-NT fibrosarcoma viability, CellTiter-Glo ATP luminescence, 48 h | Potency, µM (highest dose often 46.1 µM), for inactives: top-dose activity, negative = less viability, most hits filed as cytotoxic | 1.6% of 360,000 active | AID 686970;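 also: NT is the 2HG producing partner of a matched IDH1 knockdown line; potency is read from the fitted curve at half-maximal effect; 0% = DMSO-treated cells and -100% = media-only wells without cells; nearly all actives have a fitted effect of over 55% in size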
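Luminescent CellTiter-Glo readout after 48 hours of compound exposure at 37 degrees C defined viability of HT-1080-NT cells. Activity was normalized to DMSO wells and cell-free media wells; concentration-response curves were fitted and assigned curve classes.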
uPA surface inh: inhibitors of cell surface uPA generation | cell surface uPA generation assay, qHTS | Potency, µM (series often up to 38.3 µM), inactives show top-dose activity change, negative = inhibition, actives largely listed as inhibitors | 0.31% of 330,000 active | AID 540303; active = well fitted inhibition curve with a large enough effect; inconclusive = small, poorly fitted or top-dose-only effect; inactive = no such curve, though single readings can be large or run the other way; tested in mouse RAW 264.7 cells; also: potency is read from the fitted curve at half-maximal effect; nearly all actives have a fitted effect of over 55% in size
TDP1 cell CPT: DT40-hTDP1 cell growth loss with CPT; chicken DT40 Tdp1-/-;hTDP1 cells + 20 nM CPT, ATP luminescence, 48 h; Potency, µM (top dose mostly 46.2 µM), inactives show at the top dose activity change, negative = growth inhibition, hits mostly inhibitors; 12% of 420,000 active; AID 686979; also: potency is read from the fitted curve at half-maximal effect; nearly all actives have a fitted effect of over 55% in size
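Chicken DT40 Tdp1-/- cells complemented with human TDP1, 400 cells/well, exposed to compounds plus 20 nM camptothecin for at least 48 h at 37 C; viability read as ATP content by CellTiter-Glo luminescence.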
DT40 TDP1 no CPT: qHTS for Inhibitors of human tyrosyl-DNA phosphodiesterase 1 (TDP1): qHTS in cells in absence of CPT. DT40 Tdp1-/- hTDP1 cells, no CPT, ATP luminescence, 48 h. Potency, µM (doses to about 46.2 µM), for the others: top-dose activity change, negative = growth inhibition, most hits filed as inhibitors. 15% of 420,000 active. AID 686978, 2013; also: potency is read from the fitted curve at half-maximal effect; nearly all actives have a fitted effect of over 55% in size
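Stably hTDP1-transfected Tdp1-null chicken DT40 cells were treated with library compounds minus camptothecin and grown for at least 48 hr at 37 °C, after which cellular ATP was quantified by luminescence.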
IL1B secr inh: inhibitors of inflammasome signaling (IL-1 beta secretion); activity change, % at 57.5 µM; THP-1 LPS/ATP IL-1B secretion, AlphaLISA, 16 h; hits give low values; 4.7% of 360,000 active; in the data active = activity change below about -50%; inconclusive = mostly about -30% to -49%
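Secreted IL-1B measured by AlphaLISA bead assay after 16 h compound exposure of THP-1 cells; compounds (final up to 57.5 uM) added 1 h before LPS (250 ng/mL) and ATP (1.25 mM) stimulation; lower signal means less secretion.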
HT1080 IDH1KD tx: HT-1080 IDH1 knockdown cell toxicity (counter line) | Potency, µM (highest dose often 46.1 µM), for inactives: top-dose activity, negative = toxicity, most hits filed as cytotoxic | AID 686971 | HT-1080 IDH1 knockdown viability, ATP luminescence, 48 h | 2% of 360,000 active;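 also: potency is read from the fitted curve at half-maximal effect; 0% = DMSO wells and -100% = cell-free medium wells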
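In this qHTS, HT-1080 cells depleted of IDH1 are exposed for 48 h at 37 °C to compound titrations. Toxicity is scored from CellTiter-Glo luminescence, with DMSO as full viability and medium alone as none.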
* hit, by the source's call; ? = inconclusive; · = no result shown; [ ] = another dose, or the depositor's remark. Unless noted, calls follow the shape of the dose curve; as a rule, active = well fitted curve in the direction sought with a large enough effect; inconclusive = small, poorly fitted or top-dose-only effect, or another doubt; inactive = no such curve, though single readings can be large; an effect the other way counts as inactive or inconclusive. Unless noted, % is scaled to controls: 0 for no effect and ±100 for the full control effect.

SMILES	HT1080-NT tox	uPA surface inh	TDP1 cell CPT	DT40 TDP1 no CPT	IL1B secr inh	HT1080 IDH1KD tx
Cn1c(SCC(=O)NNC(=O)Cc2ccccc2)nnc1-c1ccc(Cl)cc1	-1.0%	0.7%	-11.4%	-7.2%	-26.0	1.8%
COC(=O)N(C)c1nc2ccccc2s1	26.2%	7.9%	-6.0%	-18.9%	12.7	22.3%
C[C@@H]1C(c2cccc(Cl)c2)=NN(c2ccc(Br)cc2)[C@H]1C(=O)N1CCOC1=O	?	-7.9%	?	?	-51.3*	?
Cn1c2ccccc2c2c(C(=O)NCCCN3CCCC3=O)cn(C3CCCCC3)c(=O)c21	-3.7%	-4.0%	-27.3%	?	-6.9	-0.6%
O=C(NCC(c1cccnc1)N1CCN(Cc2ccccc2)CC1)C(=O)Nc1ccc(Cl)cc1 (configuration not stated)	·	·	13µM*	7.31µM*	·	·
CCOc1ccc(S(=O)(=O)c2cn(Cc3ccccc3C)c3ccc(OC)cc3c2=O)cc1	·	·	14.6µM*	11.6µM*	·	·
CN(CCC#N)C(=O)COC(=O)c1ccccc1C(=O)c1ccc(Cl)c([N+](=O)[O-])c1	10.3µM*	-8.1%	16.4µM*	?	-105.6*	16.4µM*
Cc1cccc(-n2ncc3c(N(C)C4CCCCC4)ncnc32)c1	0.7%	1.41µM*	?	?	-28.2	1.4%
Cc1ccc(C)c2[nH]c(=O)c(CN(CC3CCCO3)S(=O)(=O)c3ccc4c(c3)OCCO4)cc12 (configuration not stated)	3.8%	·	?	16.4µM*	-7.8	0.0%
Cc1cc(C)c(NC(=O)Cn2c(=O)n(CCc3ccccc3)c(=O)c3ccccc32)c(C)c1	·	·	14.6µM*	20.6µM*	·	·
O=C(NCCN1CCOCC1)/C(=C/c1ccc(Cl)cc1)NC(=O)c1ccccc1	11.4%	-1.4%	5.5%	5.9%	?	3.2%
O=C(NC12CC3CC(CC(C3)C1)C2)c1ccc([N+](=O)[O-])cc1	1.0%	?	?	-16.5%	?	-6.3%
O=C(CCNS(=O)(=O)c1ccc2c(c1)CCN2C(=O)C1CC1)N1CCN(c2ccccc2F)CC1	·	·	13µM*	11.6µM*	·	·
CCOc1ccc(-n2cc(C(=O)Nc3cccc(OC)c3)c3cc(OC)c(OC)cc3c2=O)cc1	6.3%	-2.7%	0.0%	-26.2%	10.5	3.2%
Cn1cc(SCC(N)=O)c2ccccc21	-3.3%	6.7%	-16.9%	-3.2%	0.3	12.0%
CCc1ccc(NC(=S)N(CCN2CCOCC2)Cc2ccccc2F)cc1	-0.4%	4.8%	-6.1%	-7.9%	0.0	-2.4%
Cc1ccccc1C(=O)Nc1ccc2c(C#N)c3nc4ccccc4nc3n2c1	2.0%	-8.4%	20.6µM*	20.6µM*	-0.8	4.2%
C[C@@H]1CN([C@@H](C)CO)C(=O)c2cc(Br)cnc2O[C@H]1CN(C)C(=O)Cc1cccnc1	6.6%	·	7.2%	10.5%	1.3	9.2%
CN(C)c1cccc(C(=O)Nc2ccc(-c3nc4ccccc4s3)cc2)c1	·	·	?	13µM*	·	·
Cc1ccc(CNC(=O)CSc2ccsc2[N+](=O)[O-])cc1	-9.4%	-2.8%	?	10.3µM*	?	-23.5%
COc1ccc([C@@H]2[C@@H](O)[C@H](O)[C@@H](C)N2C)cc1OC	·	·	-20.4%[9.04 µM]	-15.7%[9.04 µM]	·	·
Cc1ccc(S(=O)(=O)N(C)c2c(C)ccc(S(=O)(=O)N3CCN(C)CC3)c2C)cc1	-4.2%	-1.2%	-9.4%	?	0.8	-1.5%
CCOc1ccccc1CNc1ccc2cc(S(=O)(=O)N3CCC(C)CC3)ccc2n1	·	·	?	23.1µM*	·	·
CC(C)c1ccc(NS(=O)(=O)c2ccc3[nH]cc(C(=O)N4CCCC4)c(=O)c3c2)cc1	·	·	8.4%	2.9%	·	·
Cc1ccccc1Oc1ccc2c(c1)[C@@H]1C[C@H](N(C)C(=S)Nc3ccc(F)cc3)[C@H]([C@H](C)O)C(=O)N1CC2	?	·	20.6µM*	?	?	?
SMILES	HT1080-NT tox	uPA surface inh	TDP1 cell CPT	DT40 TDP1 no CPT	IL1B secr inh	HT1080 IDH1KD tx
CCOc1ccc(CCNc2ncnc3onc(C)c23)cc1OCC	·	·	2.91µM*	2.06µM*	·	·
COc1cccc(NC(=O)c2oc3ccccc3c2NC(=O)c2ccc3c(c2)OCO3)c1	-16.7%	·	14.1µM*	?	·	-30.0%
COc1ccc(-c2nc3cc(NC(=O)c4ccc(C)cc4)ccc3o2)cc1Cl	·	·	20.6µM*	?	·	·
CCOC(=O)[C@]12CCCC=C1N(Cc1ccccc1)C(=O)[C@H](CC(=O)N1CCN(C(=O)C3CC3)CC1)C2	6.2%	·	1.9%	10.5%	-17.0	-13.6%
Cn1c(=O)c([N+](=O)[O-])c(NCCc2ccccc2)c2ccccc21	-3.1%	-3.0%	?	16.4µM*	-10.3	-19.9%
Cn1c(=O)c([N+](=O)[O-])c(NCc2ccccc2Cl)c2ccccc21	-9.0%	-6.2%	-5.3%	?	-78.6*	-12.8%
CC(=O)N1C[C@H]2CON(C)[C@H]2C[C@H]1c1cccc(-c2ccc(C#N)cc2)c1	-1.7%	·	-0.5%	-17.7%	-2.3	-0.7%
Cn1nnc2c(NCCc3ccccc3)ncnc21	·	·	-20.2%	-18.2%	·	·
COc1cc2c(cc1C(F)(F)F)N(C(=O)Nc1cc(F)cc(-c3cccnc3)c1)CC2	11.2µM*	·	4.47µM*	3.55µM*	·	?
N#C/C(=C/c1ccc(-c2ccccc2[N+](=O)[O-])o1)C(N)=O	12.2%	15.8%	-0.4%	4.4%	-8.7	14.3%
O=C(c1ccccc1)N1N=C(c2ccccc2)CC1(O)C(F)(F)F (configuration not stated)	8.5%	4.8%	4.1%	-17.0%	1.0	7.5%
Cc1cccc(C)c1NC(=O)C(c1ccccc1F)n1c(=O)c(-c2ccccc2)nc2ccccc21 (configuration not stated)	-17.3%	·	?	20.6µM*	-5.2	-13.0%
CCc1ccccc1NC(=O)c1ccc2c(c1)CCCN2S(C)(=O)=O	·	·	-25.7%	-22.0%	·	·
S=C(NCc1ccccc1)N1CCN(C(=S)NCc2ccccc2)CC1	1.2%[9.24 µM]	6.2%	-2.4%	1.6%	-8.0	7.2%
Cc1ccc(S(=O)(=O)CCC(=O)OCC(=O)NC(=O)c2ccccc2)cc1	3.6%	6.1%	2.6%	-0.7%	3.3	3.6%
C=C(c1ccc2nc(NC(=O)OC)[nH]c2c1)c1cccs1	1.03µM*	-15.1%	0.731µM*	0.82µM*	45.9	0.731µM*
CCCOc1ccc(OC(=O)c2cn(-c3ccc(OC)cc3)c(=O)c3ccccc23)cc1	·	·	?	16.4µM*	·	·
